BL2 CD40 inh: CD40 pathway inhibition in BL2 cells; BL2 NF-kB luciferase reporter, CD40L-induced, 4 h; inhibition, % at 10 µM; actives 0.94% (n = 83,000); AID 1053188;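 active means mean inhibition of at least 50% with a set share of replicates also reaching that level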;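 further: 0% = neutral control wells and 100% = IKK inhibitor VII at 50 µM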
* marks the source's active call; other numbers are inactive results; [ ] = another dose, or the depositor's remark. The entries come from a sample that favours hits as a whole.

SMILES	BL2 CD40 inh
O=C(CSC1=NCCS1)N1N=C(c2cccs2)CC1c1ccc(F)cc1 (stereo not given)	8
CN1C[C@H](O)COC[C@@H]2O[C@H](CC(=O)NC3CCCC3)CC[C@H]21	3[25 µM]
O=C(NCCCn1ccnc1)c1ccc2nccnc2c1	13
CNC(=O)Nc1ccc(S(N)(=O)=O)cc1	10
CC(C)NC(=O)N(C)C[C@@H]1Oc2ncccc2C(=O)N(C)C[C@H]1C	5
CC(=O)Nc1ccc2c(c1)C(=O)N(C)C[C@@H](C)[C@@H](CN(C)C)O2	-1
CC12CN3CC(C)(CN(C1)C3c1ccc3ccccc3c1O)C2=O (stereo not given)	7
C[C@H]1CN([C@@H](C)CO)C(=O)c2ccccc2-c2ccccc2CO[C@H]1CN(C)Cc1ccc(Oc2ccccc2)cc1	59*[25 µM]
COc1cc2cc(C(=O)Nc3ccc4c(c3)OCCO4)[nH]c2cc1OC	60*
COc1ccc(NC(=O)Nc2ccc3c(c2)C(=O)N([C@H](C)CO)C[C@H](C)[C@@H](CN(C)C(=O)Nc2ccc(F)cc2)OCCCC[C@@H](C)O3)cc1	-12
O=C(NC1CCCCC1)N1CC(=O)N2[C@H](CO)[C@@H](c3ccc(-c4cccnc4)cc3)[C@H]2C1	-4
C[C@@H]1CN([C@H](C)CO)C(=O)c2cc(NC(=O)Nc3cccc4ccccc34)ccc2O[C@@H](C)CCCCO[C@H]1CN(C)Cc1ccc(C(F)(F)F)cc1	49*[25 µM]
c1ccc(OCCSc2nnc3sc4ccccc4n23)cc1	87*
O=C(c1ccccc1)N1C[C@@H]2[C@H](c3ccccc31)[C@H](CO)N2C(=O)c1cccc(F)c1	3
C[C@@H]1CN(C)C(=O)c2cccc(N(C)C)c2O[C@@H]1CN(C)C	6
CCCn1c(=O)c2ccccc2n2c(SCCOc3ccccc3)nnc12	-3
O=C(NC[C@@H]1[C@H](c2ccccc2)[C@H](CO)N1Cc1ccccn1)C1CCC1	-3
Cc1cc(C(=O)N2CCN(c3ccccc3Cl)CC2)c(C)o1	78*
CCC(=O)N1[C@@H](CO)[C@H](c2ccc(-c3ccccc3)cc2)[C@@H]1CNC(=O)COC	4
COc1ccc2c3c([nH]c2c1)[C@@H](CO)N(C(C)=O)CC31CCN(C(=O)c2ccc3c(c2)OCO3)CC1	-6[25 µM]
Cc1cccc(NC(=O)COc2ccc3c(c2)CCC3)n1	-47
COc1ccccc1NC(c1cccnc1)c1ccc2cccnc2c1O (stereo not given)	49*
O=C(Cc1ccncc1)Nc1ccc2c(c1)[C@@H]1C[C@@H](CC(=O)N3CCc4ccccc4C3)O[C@@H](CO)[C@@H]1O2	8[25 µM]
N#C[C@H]1[C@H](c2ccc(C#Cc3cccc(F)c3)cc2)[C@@H](CO)N1C(=O)C1CCC1	55*
CC(C)CC#Cc1ccc([C@H]2[C@H](CO)N3C(=O)CN(C(=O)NC4CCCC4)C[C@@H]23)cc1	4
SMILES	BL2 CD40 inh
CC(=O)Nc1ccc(S(=O)(=O)CC(=O)CS(=O)(=O)c2ccc(NC(C)=O)cc2)cc1	5
CCN(CC)c1ccc(C(NC(=O)C(C)C)c2ccc3cccnc3c2O)cc1 (stereo not given)	75*
O=C(CNCCO)N1N=C(c2cccs2)CC1c1cccs1 (stereo not given)	31*
O=C(NCC[C@@H]1CC[C@H](NC(=O)c2cccnc2)[C@H](CO)O1)Nc1ccc(C(F)(F)F)cc1	0
CCCCNC(=O)C1(C)CCN1C(=O)c1ccccc1Br (stereo not given)	9
CC(C)CC(=O)Nc1ncc([N+](=O)[O-])s1	4
CC(C)NC(=O)N(C)C[C@H]1Oc2ccc(N(C)C)cc2CC(=O)N(C)C[C@H]1C	0
Cc1cc(C(=O)COC(=O)CNC(=O)c2ccccc2)c(C)n1CC1CCCO1 (stereo not given)	58*
CCC(=O)N[C@H]1CC[C@@H](CC(=O)NCc2ccccc2F)O[C@@H]1CO	5[25 µM]
CC(C)[C@@H](C)NC(=O)N(C)C[C@@H]1OCc2ccccc2-c2c(n(C)c3ccccc23)C(=O)N([C@H](C)CO)C[C@@H]1C	-11
Oc1ccc(/C(Cc2ccc3ccccc3n2)=N\Nc2ccccc2)c(O)c1	-39
CN(C)C(=O)c1cccc(-c2ccc([C@H]3[C@@H](C#N)N(C(=O)C4CCC4)[C@@H]3CO)cc2)c1	-1
Nc1c(C(=O)N2CCOCC2)sc2nc3c(cc12)CCCC3	69*
CC1CC(Nc2ccccc2)c2ccccc2N1C(=O)c1cccnc1 (stereo not given)	3
CCCNC(=O)N1[C@H](CO)[C@@H](c2ccccc2-c2cccc(C)c2)[C@@H]1C#N	-1[25 µM]
C[C@H]1CN([C@@H](C)CO)C(=O)c2c(c3ccccc3n2C)-c2ccccc2CO[C@H]1CN(C)Cc1cccc(F)c1	12
C[C@H]1CN([C@@H](C)CO)C(=O)c2c(c3ccccc3n2C)-c2ccccc2CO[C@H]1CN(C)C(=O)c1cc(Cl)cc(Cl)c1	44[25 µM]
C[C@H]1CN([C@@H](C)CO)C(=O)c2cc(N(C)C)ccc2O[C@@H]1CN(C)S(=O)(=O)c1cn(C)cn1	-3[25 µM]
C#C[C@]1(O)CC[C@H]2[C@@H]3CCc4cc(OC)ccc4[C@H]3CC[C@@]21C	10
O=C(Nc1ccc(Cl)c(Cl)c1)N[C@@H]1CC[C@H](CCn2cc(C3CCCC3)nn2)O[C@@H]1CO	2
CC(C)(C)OC(=O)CC(S(=O)(=O)c1ccccc1)S(=O)(=O)c1ccccc1	67*
CCOc1ccc(CCNC(=O)C2CC(=O)N(Cc3ccc(C)cc3)C2)cc1OCC (stereo not given)	-11
c1ccc(-c2noc(-c3ccc4ccccc4c3)n2)nc1	105*
COc1ccc(S(=O)(=O)N(C)C[C@@H]2Oc3ccc(NC(=O)Nc4ccc(C(F)(F)F)cc4)cc3C(=O)N([C@H](C)CO)C[C@H]2C)cc1	53*[25 µM]
CC(C)NC(=O)Nc1ccc2c(c1)CC(=O)N(C)C[C@@H](C)[C@@H](CN(C)C(=O)NC(C)C)O2	14
SMILES	BL2 CD40 inh
Nc1cc(Nc2ccc(S(N)(=O)=O)cc2)ncn1	-28[25 µM]
CN(C)C(=O)C[C@H]1CC[C@H]2[C@H](COc3ccc(NC(=O)C4CCCC4)cc3C(=O)N2C)O1	-9
CC(=O)Nc1ccccc1OCC(=O)c1cc(C)n(Cc2cccs2)c1C	14
CS(=O)(=O)N1C2CN(CC(F)(F)F)CC1C2c1ccc(Br)cc1 (stereo not given)	-7
O=C(C[C@@H]1CC[C@H]2[C@@H](COC[C@@H](O)CN2S(=O)(=O)c2ccc(Cl)cc2)O1)NCCN1CCCCC1	-10
CCOC(=O)c1nc(S(C)(=O)=O)ncc1Cl	108*
CC(=O)N1[C@H](CO)[C@H](c2ccccc2)[C@H]1CN(CC1CCC1)C(=O)CN(C)C	-10[25 µM]
CC(C)[C@@H]1C/C=C\CCNC(=O)[C@H](C)CC(=O)N1	-6[25 µM]
Cc1ccc(S(=O)(=O)CS(=O)(=O)c2ccc(C)cc2)cc1	2
O=C1CSC(c2ccc([N+](=O)[O-])cc2)N1CCN1CCCCC1 (stereo not given)	12
CCC(=O)N1[C@@H]2Cn3c(cccc3=O)[C@H]1[C@@H](C(=O)N1CCCCC1)[C@@H]2CO	-4[25 µM]
CC(=O)N(C)C[C@H]1Oc2c(N)cccc2C(=O)N(C)C[C@H]1C	-5
O=C(Nc1ccccc1Cl)N1[C@H](CO)[C@@H]2c3ccccc3NC[C@@H]21	-36[25 µM]
Cc1nnc(N2CCOCC2)c2nn(-c3ccccc3)c(C)c12	4
COc1ccc(CNn2c(-c3cccc(C)c3)nc3ccccc3c2=O)cc1OC	-9

Source: PubChem BioAssay
